# Tcruzi prolif: T. cruzi intracellular proliferation inhibitors, primary screen, cell-based, beta-gal Tulahuen parasites, NIH3T3 host, luminescence; T. cruzi beta-gal in NIH3T3, GalScreen luminescence, 90 h; inhibition, % at 8.34 µM; actives 5.9% (n = 77,000); AID 624255, 2012;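 active = mean inhibition above about 93%, with at least 55% of replicates each passing it, limit read from the data, passing the limit was not always enough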
# C diff HTS: C. difficile growth inhibitors, primary screen, HTS | growth activity, negative = inhibition, % at 16 µg/mL (by protocol) | actives 0.25% (n = 86,000) | AID 1259249, 2017 | Clostridium difficile clinical isolate growth, OD600, 24 h; hits give low values;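 active = mean growth activity at or below -80% and every replicate also at or below -80%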;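 also: 0% = DMSO wells and -100% = levofloxacin 16 µg/mL wells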
# Pf Dd2 growth: P. falciparum Dd2 growth inhibitors, primary screen, SYBR Green fluorescence, single dose replicates; 72 h; hits give low values; activity change, % at 10 µM; actives 2.3% (n = 94,000); AID 1159554, 2015; in the data active = activity change below about -80%
# Numbers without * were called inactive; · = no result shown; ! = a repeat was not active. Sampled rows, rich in hits. Any-hit rate of the full collection: about 6.8%.
SMILES,Tcruzi prolif,C diff HTS,Pf Dd2 growth
CCCC#Cc1ccc([C@@H]2[C@@H](CO)N3CCCCN(Cc4cncnc4)C[C@H]23)cc1,77.5,-0.1,-12.5
O=C(c1cccc(F)c1)N1CC(=O)N2[C@H](C1)[C@@H](c1ccc(-c3cccnc3)cc1)[C@@H]2CO,·,-2.5,-87.6*
Cc1ccc(S(=O)(=O)Nc2ccc3c(c2)CC(=O)N([C@@H](C)CO)C[C@@H](C)[C@@H](CN(C)S(=O)(=O)c2cn(C)cn2)O3)cc1,20.8,3.3,-38.0
C[C@H](O)C#Cc1ccc2c(c1)O[C@@H](CN(C)CC1CC1)[C@H](C)CN([C@H](C)CO)S2(=O)=O,-42.1,-6.9,-44.7
C[C@H](CO)N1C[C@H](C)[C@@H](CN(C)C(=O)Cc2ccccn2)Oc2ncc(-c3ccccc3)cc2C1=O,-52.4,-1.9,-7.4
Cc1ccc(S(=O)(=O)N(C)C[C@H]2Oc3c(NC(=O)c4nc5ccccc5s4)cccc3C(=O)N([C@@H](C)CO)C[C@H]2C)cc1,95.8,-0.8,-56.1
COc1cccc(S(=O)(=O)N(C)C[C@H]2Oc3cc(C4=CCCCC4)ccc3S(=O)(=O)N([C@@H](C)CO)C[C@@H]2C)c1,·,7.5,-36.9
C[C@@H]1CCCCO[C@@H](CN(C)C(=O)Nc2ccccc2)[C@@H](C)CN([C@@H](C)CO)C(=O)c2cc(NC(=O)Nc3ccc4c(c3)OCO4)ccc2O1,16.4,12.4,-62.9
C[C@@H]1CN([C@@H](C)CO)C(=O)c2cccc(NC(=O)CCCCCC(=O)Nc3ccccc3N)c2O[C@@H]1CN(C)C(=O)NC1CCCCC1,·,-2.9,-86.5*
C[C@H]1CN([C@@H](C)CO)C(=O)c2cccc(NC(=O)CCCCCC(=O)Nc3ccccc3N)c2O[C@@H]1CN(C)C(=O)Nc1ccc(C(F)(F)F)cc1,·,-2.6,-82.0*
COc1ccccc1-c1ccccc1[C@H]1[C@@H](C#N)N(C(=O)C2CC2)[C@H]1CO,·,-12.7,6.8
C[C@H](CO)N1C[C@H](C)[C@H](CN(C)Cc2cccc(C(F)(F)F)c2)OCc2ccccc2-c2c(n(C)c3ccccc23)C1=O,·,6.7,-82.9*
COc1ccc(NC(=O)Nc2ccc3c(c2)C(=O)N([C@H](C)CO)C[C@@H](C)[C@H](CN(C)S(=O)(=O)c2ccccc2)OCCCC[C@@H](C)O3)cc1,-25.6,-3.8,-82.5*
C[C@@H]1CN([C@H](C)CO)C(=O)c2cccc(NC(=O)CCCCCC(=O)Nc3ccccc3N)c2O[C@@H]1CN(C)S(=O)(=O)c1ccc(Cl)cc1,86.5,-7.1,-87.9*
C[C@@H]1CCCCO[C@@H](CN(C)Cc2ccc(Cl)c(Cl)c2)[C@@H](C)CN([C@H](C)CO)C(=O)c2cc(NC(=O)c3ccncc3)ccc2O1,92.0,15.4,-18.2
CC(C)CC#Cc1ccc([C@@H]2[C@H](CO)N3C(=O)CN(C(=O)c4ccccn4)C[C@@H]23)cc1,·,-9.9,-10.8
N#C[C@H]1N[C@H](CO)[C@@H]1c1ccc(-c2cccc(F)c2)cc1,45.1,16.9,32.6
C[C@@H]1CN([C@@H](C)CO)C(=O)c2cccc(NC(=O)Nc3cccc4ccccc34)c2O[C@H]1CN(C)C(=O)NC1CCCCC1,45.3,·,-89.2*
COc1cccc(NC(=O)N(C)C[C@@H]2Oc3cc(-c4ccccc4F)ccc3S(=O)(=O)N([C@H](C)CO)C[C@H]2C)c1,37.7,-23.6,-42.0
O=C(C[C@@H]1CC[C@@H]2[C@H](COC[C@H](O)CN2Cc2cc(F)cc(F)c2)O1)NCc1cccc(F)c1,80.3,·,-2.1
C[C@@H]1CN([C@H](C)CO)C(=O)c2cccc(NC(=O)CCCCCC(=O)Nc3ccccc3N)c2O[C@@H]1CN(C)C(=O)Nc1ccc(C(F)(F)F)cc1,·,-6.9,-88.0*
C[C@@H]1CN([C@H](C)CO)C(=O)c2cccc(NC(=O)Nc3cccc4ccccc34)c2O[C@@H]1CN(C)S(=O)(=O)c1ccccc1,24.0,-6.9,-81.5*
C[C@H](CO)N1C[C@H](C)[C@H](CN(C)S(C)(=O)=O)Oc2cc(C#Cc3ccccc3)ccc2S1(=O)=O,65.3,3.0,-53.8
Cc1ccc(S(=O)(=O)N(C)C[C@H]2Oc3cc(C#Cc4ccncc4)ccc3S(=O)(=O)N([C@@H](C)CO)C[C@@H]2C)cc1,66.6,-0.4,-86.0*
C[C@H]1CN([C@@H](C)CO)C(=O)c2c(c3ccccc3n2C)-c2ccccc2CO[C@@H]1CN(C)C(=O)Nc1ccc(-c2ccccc2)cc1,·,1.4,-89.3*
SMILES,Tcruzi prolif,C diff HTS,Pf Dd2 growth
CCCC#Cc1ccc2c(c1)O[C@H](CN(C)C(=O)CN(C)C)[C@H](C)CN([C@@H](C)CO)S2(=O)=O,·,·,-51.3
C/C=C/c1ccc([C@@H]2[C@@H](CO)N3C(=O)CN(C(=O)c4cccc(F)c4)C[C@@H]23)cc1,·,-3.3,-47.8
O=C(NCC[C@H]1CC[C@@H](NC(=O)c2cnccn2)[C@@H](CO)O1)c1ccc2c(c1)OCO2,·,1.2,5.2
FC(F)(F)c1cccc(CN2[C@@H]3CNC[C@H]2[C@@H]3c2ccc(-c3cccnc3)cc2)c1,·,11.0,-84.2*
COCC#Cc1ccc([C@@H]2[C@@H](CO)N3C(=O)CN(C(=O)c4cccnc4)C[C@H]23)cc1,·,21.5,11.0
COc1ccc(-c2ccc([C@@H]3[C@H]4CN(C(=O)NC(C)C)CCCCN4[C@H]3CO)cc2)cc1,68.8,0.7,11.3
C[C@@H]1CN([C@@H](C)CO)C(=O)c2ccccc2-c2ccccc2CO[C@@H]1CN(C)Cc1cccc(C(F)(F)F)c1,·,18.3,-82.1*
CC(C)NC(=O)N(C)C[C@H]1Oc2c(NC(=O)c3nc4ccccc4s3)cccc2C(=O)N([C@H](C)CO)C[C@H]1C,-16.2,0.4,-83.1*
CO[C@@H](CN(C)S(=O)(=O)c1ccc(Cl)cc1)[C@@H](C)CN([C@@H](C)CO)S(=O)(=O)c1cccc(Cl)c1,85.3,·,3.4
OC[C@H]1[C@@H](c2ccc(C#CC3CC3)cc2)[C@H]2CN(CCC(F)(F)F)CCCCN21,89.6,13.5,-18.0
CC(C)C#Cc1ccc([C@@H]2[C@@H](C#N)N(C(=O)C3CC3)[C@H]2CO)cc1,44.3,-17.6,-9.0
C/C=C/c1ccc([C@@H]2[C@@H](CO)N(C(=O)CC)[C@@H]2CNC(=O)CC)cc1,5.5,3.2,1.6
C/C=C/c1ccc2c(c1)O[C@H](CN(C)C(=O)c1cccc(F)c1)[C@H](C)CN([C@H](C)CO)S2(=O)=O,78.0,-1.2,-39.6
C[C@H]1CN([C@@H](C)CO)C(=O)c2c(c3ccccc3n2C)-c2ccccc2CO[C@@H]1CN(C)C(=O)Nc1ccc(F)cc1,31.0,10.3,-37.4
Cc1ccc(S(=O)(=O)N(C)C[C@@H]2Oc3cc(C#Cc4ccncc4)ccc3S(=O)(=O)N([C@@H](C)CO)C[C@H]2C)cc1,82.3,1.6,-81.4*

# Assay outcomes deposited in PubChem BioAssay by Broad Institute.
